# High-throughput results (PubChem BioAssay)
# ABCB6 inh MLPCN: blocks the human ABCB6 transporter; hit rate 0.19% among 360,000; fluorescence ratio to DMSO, % at 10 µM; Q9NP58; K562-ABCB6 porphyrin accumulation, flow cytometry, 1 h; active compounds read low;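 active = fluorescence ratio to DMSO below 75%, the collection mean minus 3 SD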;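 also: signal is porphyrin accumulated inside mitochondria; 100% equals median channel fluorescence of DMSO control wells; lower ratio means ABCB6 inhibition with less porphyrin fluorescence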
# Target sequence (Q9NP58 whole entry, looked up): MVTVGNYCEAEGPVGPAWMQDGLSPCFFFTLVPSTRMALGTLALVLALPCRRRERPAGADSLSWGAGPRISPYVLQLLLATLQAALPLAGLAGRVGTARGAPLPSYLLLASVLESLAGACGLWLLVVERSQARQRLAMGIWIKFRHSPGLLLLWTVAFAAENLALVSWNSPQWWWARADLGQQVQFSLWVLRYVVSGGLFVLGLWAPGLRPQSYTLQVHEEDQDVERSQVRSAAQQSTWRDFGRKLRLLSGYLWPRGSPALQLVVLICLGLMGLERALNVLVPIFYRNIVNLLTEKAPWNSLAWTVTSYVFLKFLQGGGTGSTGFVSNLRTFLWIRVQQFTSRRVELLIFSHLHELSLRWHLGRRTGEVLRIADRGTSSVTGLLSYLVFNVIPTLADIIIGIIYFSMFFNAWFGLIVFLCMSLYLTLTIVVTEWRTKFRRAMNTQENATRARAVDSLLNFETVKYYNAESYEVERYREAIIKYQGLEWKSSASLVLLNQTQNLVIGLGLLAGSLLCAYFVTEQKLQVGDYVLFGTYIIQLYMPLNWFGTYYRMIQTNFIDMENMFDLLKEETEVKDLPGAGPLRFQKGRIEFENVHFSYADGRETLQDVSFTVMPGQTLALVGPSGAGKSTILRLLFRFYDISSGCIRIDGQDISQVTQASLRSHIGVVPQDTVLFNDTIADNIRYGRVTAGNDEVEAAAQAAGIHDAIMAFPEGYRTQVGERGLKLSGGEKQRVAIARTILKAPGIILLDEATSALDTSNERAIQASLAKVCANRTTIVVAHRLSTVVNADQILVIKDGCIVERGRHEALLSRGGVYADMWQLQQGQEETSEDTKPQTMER
# rCAG binder: binds r(CAG) RNA repeats; r(CAG) RNA repeat, TO-PRO-1 dye displacement fluorescence; hit rate 1.3% among 370,000; AID 651821; inhibition, % at 3 µM;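 active = inhibition above the plate cutoff, the mean of all test compounds on that plate plus 3 SD, cut at about 35% in these data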;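 also: 0% = DMSO alone and 100% = 100 µM mitoxantrone as full dye displacement; higher means more dye released from RNA so lower well fluorescence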
# PG9 binder: PG9 antibody binding by small molecule; TR-FRET gp120-PG9 antibody binding; hit rate 0.43% among 360,000; inhibition, % at 6.7 µM; AID 624416; in the data active = inhibition above about 8.5%
# Exocytosis inh: lytic granule exocytosis inhibition | hit rate 0.66% among 360,000 | inhibition, % at 10 µM | TALL-104 LAMP-1 surface exposure, flow cytometry; cells stimulated with thapsigargin and PMA;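 active = inhibition above about 55%, limit read from the data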
# Numbers without * were called inactive; · = no result given. Only some compounds are listed: those with a hit (about 2.5% of all), similar ones and a draw of the others.
SMILES,ABCB6 inh MLPCN,rCAG binder,PG9 binder,Exocytosis inh
COc1ccccc1N1C(=O)c2ccc(C(=O)Nc3nccs3)cc2C1=O,101,1,0,-1
O=C(NC1CCCC1)c1nc(-c2ccco2)oc1-c1ccccc1,·,35*,-1,-6
CC(C)NC(=O)CN1CCN(Cc2nc(C(c3ccccc3)c3ccccc3)no2)CC1,99,-7,-3,-4
CC(C)CN=Cc1c(O)c([N+](=O)[O-])cc2oc3c(c12)CCCC3,124,16,-3,95*
CCCC[C@H](C(=O)N(CC)c1ccccc1)[C@@H](O)c1ccc(Cl)cc1,·,2,·,·
O=C1NCCC12C(=O)Nc1ccccc12 (configuration not stated),104,2,1,1
CCn1c(SCC(=O)N2CCCCCC2)nc2c(c1=O)SCC2,93,4,-4,1
Cc1sc(NC(=O)CSc2n[nH]c(N)n2)c(C#N)c1C,159,50*,-1,18
N#C/C(C(=O)N1CCCCC1)=C1\Nc2ccccc2S1,89,2,-6,-1
C[C@@H]1ON(C)[C@H]2C[C@H]3c4cc(-c5ccc6c(c5)OCO6)ccc4CCN3C[C@@H]12,·,1,-3,·
O=C(O)c1ccc(CN(c2ccccc2)S(=O)(=O)c2ccccc2)cc1,96,4,-1,-10
COC(=O)[C@]12C[C@H](CC(=O)N3CCN(C(=O)c4ccco4)CC3)C(=O)N(CCc3ccc(OC)c(OC)c3)C1=C[C@H](C(C)(C)C)O[C@@H]2C,·,4,·,·
CCCCC[C@@H]1C=C(C(=O)O)[C@H](c2ccc(CC)cc2)N1S(=O)(=O)c1ccc(C)cc1,101,8,-1,-1
CSc1nc(-c2ccc(Cl)cc2Cl)[nH]c(=O)c1C#N,97,43*,0,0
Cc1sc2nc(CN3CCN(S(=O)(=O)c4cccc5nonc45)CC3)[nH]c(=O)c2c1C,24*,2,-1,1
COc1cccc2sc(Nc3nc4ccc(NC(C)=O)cc4s3)nc12,97,49*,0,2
COc1ccc(CCNC(=O)[C@H](C)N2C(=O)N3CCc4c([nH]c5ccccc45)[C@@]3(C)C2=O)cc1,96,-2,-2,6
C/C(=N/Nc1cc(-c2ccccc2)nc(-c2ccccc2)n1)c1ccc(O)cc1,97,17,-1,8
NCCNc1ccc(C(=O)N2c3ccccc3Sc3ccccc32)cc1[N+](=O)[O-],96,30,0,66*
COc1cc(NC(=O)c2cc3ccccc3cc2O)c(OC)cc1Cl,87,47*,1,32
Cc1cc(/C=C2/SC(=S)N(c3ccc([N+](=O)[O-])cc3)C2=O)c(C)n1-c1cccnc1,124,16,-6,58*
O=C(O)C1Nc2c(O)cc(Cl)c([N+](=O)[O-])c2C2C=CCC12 (configuration not stated),107,101*,-6,-1
Clc1ccc2c(N/N=C/c3ccccc3Br)ccnc2c1,94,7,1,92*
O=C(CSc1nnc(-c2ccccn2)n1-c1ccc(Cl)cc1)Nc1cccc2ccccc12,·,3,·,·
COc1ccc(OC)c(C(C[N+](=O)[O-])c2c(C)cc3ccccn23)c1 (configuration not stated),104,10,-3,75*
SMILES,ABCB6 inh MLPCN,rCAG binder,PG9 binder,Exocytosis inh
CC[n+]1c(/C=C2\Sc3ccccc3N2C)ccc2cccc(C)c21,·,-162,-16,68*
CCCN1CCN(S(=O)(=O)c2c(C)[nH]c(C)c2C(=O)N2CCCCC2)CC1,95,-1,-1,0
Oc1cccc(-c2sc3ccccc3c2-c2ccc(OCCN3CCCCC3)cc2)c1,103,7,-2,59*
COc1ccc(S(=O)(=O)/N=C2\C=C(Nc3ccc(O)cc3)C(=O)c3ccccc32)cc1,103,22,-21,68*
S=c1[nH]nc(-c2cc3c(s2)-c2ccccc2CC3)o1,98,48*,4,-1
NC(=O)Cn1cnc2nc3n(c2c1=O)CCC3,99,1,-2,-3
CCCNC(=O)NNC(=O)c1ccc(F)cc1,100,1,0,5
COCC(=O)O[C@]1(CCN(C)CCCc2nc3ccccc3[nH]2)CCc2cc(F)ccc2[C@@H]1C(C)C,95,1,-1,63*
COc1cc(/C=C2\COC/C(=C\c3ccc(O)c(OC)c3)C2=O)ccc1O,100,11,-7,64*
CCN(C(=O)CSc1nc2n[nH]c(C)c2c(=N)n1-c1ccc(Cl)c(C)c1)c1cccc(C)c1,99,7,0,30
S=c1[nH]nc(-c2cc(-c3ccccc3)n[nH]2)n1/N=C/C=C/c1ccccc1,99,25,1,-8
Cn1c(=O)c2c(-c3ccccc3)n(-c3cc([N+](=O)[O-])ccc3O)cc2n(C)c1=O,97,9,-4,-4
COc1ccc2nc(NC(=O)Nc3ccccc3)sc2c1,101,43*,-1,-2
COc1ccc(C2=CC3=C(Br)C(=O)C(C)(OC(=O)c4ccco4)C(=O)C3=CO2)cc1 (configuration not stated),104,·,·,0
Cc1ccc(-c2n[nH]c(=S)n2/N=C/C=C/c2ccccc2[N+](=O)[O-])cc1,96,40*,0,1
O=C(/C=C/c1ccco1)NC(=S)Nc1cc(-c2nc3ccccc3s2)ccc1Cl,103,46*,-12,-8
COc1cccc2cc(C(=O)C3=C(O)C(=O)N(Cc4ccco4)C3c3cccnc3)oc12 (configuration not stated),96,·,·,-5
CC(C(=O)NCc1ccco1)n1ccc2cc(S(=O)(=O)N3CCCCC3)ccc21 (configuration not stated),99,3,0,-2
Oc1ccc2ccccc2c1N=Nc1ccc(F)cc1,97,5,-2,-7
CCC(=O)N(CC)C1=C(O)c2ccccc2C(=O)C1=O,113,-1,-4,92*
C[C@H](CO)N1C[C@H](C)[C@@H](CN(C)C(=O)Nc2ccc(C(F)(F)F)cc2)Oc2c(NC(=O)Nc3ccccc3)cccc2C1=O,99,17,-2,-3
CCN1CCCC1CNC(=O)c1ccc2c(c1)NC(=O)/C(=C\c1ccc(C)cc1)S2 (configuration not stated),100,14,0,61*
CC(O)[C@H]1CC[C@H]2[C@@H]3CC[C@H]4C[C@@H](O)CC[C@]4(C)[C@H]3/C(=N/O)C[C@]12C (some centres not stated),97,-11,0,82*
N=C1/C(=C\c2ccc(OC(=O)c3ccccc3)cc2)C(=O)N=C2SC(N3CCOCC3)=NN12,98,42*,-2,2
CN1/C(=C/C(=O)c2nc(S(C)(=O)=O)ncc2Cl)C(C)(C)c2ccccc21,151,·,·,58*
SMILES,ABCB6 inh MLPCN,rCAG binder,PG9 binder,Exocytosis inh
Cc1ccc(C2CC(c3ccccc3)=NN2C(=S)Nc2ccccc2)o1 (configuration not stated),106,6,-10,97*
COc1ccc(N(C(=O)CCl)C(C(=O)NCCc2ccccc2)c2cccs2)cc1Cl (configuration not stated),25*,-4,1,9
COc1cc(/C=C2\SC(=O)N(CCN)C2=O)ccc1OS(=O)(=O)c1cc(C)ccc1C,101,24,1,73*
CCCC(=O)Nc1ccc(S(=O)(=O)Nc2cc(OC)nc(OC)n2)cc1,109,0,2,-3
CCCCN1CN2Cc3cc(F)ccc3C2CS1(=O)=O (configuration not stated),·,3,·,·
O=C(NC(=S)Nc1cccc(S(=O)(=O)NC2=NCCC2)c1)c1cc(-c2ccco2)nc2ccccc12,113,8,0,-1
